From PubChem BioAssay AID651636 (Sanford-Burnham Center for Chemical Genomics, 2012)
In all, about 360,000 compounds went through this assay and about 3,000 (0.83%) were called active. No stated cut-off is given here; in the data, active means inhibition above about 38%; inactive means the rest. Many of the other results were omitted from the sample, so actives are more common in it than they were.

Target: G-protein coupled receptor 183 (Homo sapiens) (UniProt P32249)
Test: EBI2 receptor antagonists, beta-arrestin recruitment, primary screen, cell-based, luminescence, 7a,25-OHC stimulation, uHTS (AID 651636);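 further: enzyme fragment complementation signal reports receptor beta-arrestin coupling in cells; 0% = agonist plus DMSO wells and 100% = wells without agonist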
Settings: 7a,25-OHC stimulated, at 5 µM, active compounds read high

Sequence of G-protein coupled receptor 183 (Homo sapiens) (P32249 whole entry, looked up, the tested form may be a part): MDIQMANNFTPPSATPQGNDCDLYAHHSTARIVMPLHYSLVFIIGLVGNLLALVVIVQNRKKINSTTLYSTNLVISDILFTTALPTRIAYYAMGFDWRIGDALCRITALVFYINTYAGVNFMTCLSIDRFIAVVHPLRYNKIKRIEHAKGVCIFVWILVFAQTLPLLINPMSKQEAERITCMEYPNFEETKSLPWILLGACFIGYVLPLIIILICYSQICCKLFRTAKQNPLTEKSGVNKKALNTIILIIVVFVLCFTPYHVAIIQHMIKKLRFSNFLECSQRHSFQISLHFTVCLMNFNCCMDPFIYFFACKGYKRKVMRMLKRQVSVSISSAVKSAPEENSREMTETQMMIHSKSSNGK

inhibition, active:
Fc1ccc(N2CCN(Cc3cnc(Oc4ccc(Br)cc4)s3)CC2)cc1 46.4%
COc1cccc(NC(=O)Cn2c3ccccc3c3nc4n(c(=O)c32)CCS4)c1 62%
COc1ccc(NC(=O)/C(Cl)=C(/Cl)S(=O)Cc2ccc(C)cc2)cn1 (centres undefined) 68.1%
CCOC(=O)N1CCN(C(=O)CSc2ccc(Cl)cc2)CC1 84.7%

inhibition, inactive:
CC(CNc1ccc([N+](=O)[O-])cc1)NC(=O)c1ccccc1Br (centres undefined) 28.5%
CCN(CC)S(=O)(=O)c1cccc(C(=O)NCC(=O)OCC(=O)NCc2ccccc2)c1 -10.4%
CCOc1ccc(S(=O)(=O)Nc2ccncc2)c(C)c1C -5.77%
O=C(COc1ccccc1)Nc1ccc(N2CCN(C(=O)c3cccs3)CC2)cc1 3.87%
CCOC(=O)C1(O)CC(C)=NN1C(=O)c1cccc(Br)c1 (centres undefined) -21.3%
CCOc1ccc(CCNC(=O)C(CC)n2nc(C)n3c(cc4sccc43)c2=O)cc1OCC (centres undefined) 0.672%
CC(NC(=O)C1CCCN(S(=O)(=O)c2ccc(-n3cnnn3)cc2)C1)c1ccc(F)cc1 (centres undefined) -4.68%
CCOC(=O)C(C)Oc1cccc2c(=O)n(CC(=O)N3CCc4ccccc43)ccc12 (centres undefined) 11.2%
COc1ccc(S(=O)(=O)N(CC(=O)NCc2ccco2)c2ccc(F)cc2)cc1 -6.33%
CC1=C(C(=O)N(C(C)C)C(C)C)CC(CC(=O)NCC2CCCCC2)C(=O)N1Cc1ccccc1 (centres undefined) 3.31%
CC(C)c1cc(Cn2c3ccccc3c(=O)n2C(C)Cn2cc(C3CC3)nn2)on1 (centres undefined) -7.98%
CSc1ncnc2c1ncn2CCCNCc1cccs1 -4.51%
Cc1sc(NC(=O)C2C3CCC(O3)C2C(=O)O)c(C(=O)OC(C)C)c1-c1ccc(Cl)cc1 (centres undefined) 2.12%
CC(C)(C)C(=O)Nc1cccc(-c2ccc[nH]2)n1 -1.86%
Cc1cccn2c(=O)c(/C=C(\C#N)S(=O)(=O)c3ccc(Cl)cc3)c(N3CCC(C(N)=O)CC3)nc12 -5.33%
Cc1ccc(SCCC(=O)NC(C(C)C)C(C)C)cc1 5.4%
CN(C)C(CNC(=O)Cc1ccc([N+](=O)[O-])cc1)c1ccccc1 (centres undefined) -5.83%
CC(Oc1ccc(F)cc1)C(=O)N1CCN(c2ncccn2)CC1 (centres undefined) -0.409%
Cc1ccc(C(=O)N2CCCc3ccccc32)c(Cl)c1 10.8%
COc1cccc(NC(=O)Cn2cnc3sc(C)c(S(=O)(=O)N4CCN(C)CC4)c3c2=O)c1 -9.02%
